Source: PubChem BioAssay (EPA / NIEHS)
Records with an inconclusive call do not appear. Active and inactive are the calls of the source. How the source made its calls, unless noted: active means hit-call score of the fitted dose curve at least 0.9, where 1 is the maximum; inactive means score below 0.9.

Legend:
[1] = target: Hepatocyte nuclear factor 3-beta (Homo sapiens) (UniProt Q9Y261); assay: ATG_FoxA2_CIS: Attagene CIS-FACTORIAL HepG2 Assay for human Forkhead box A2 (FOXA2) (AID 2282942); settings: HepG2 cis-reporter transcription factor activity, 24 h; actives raise or lower the signal
Sequence of Hepatocyte nuclear factor 3-beta (Homo sapiens) (Q9Y261 whole entry, looked up): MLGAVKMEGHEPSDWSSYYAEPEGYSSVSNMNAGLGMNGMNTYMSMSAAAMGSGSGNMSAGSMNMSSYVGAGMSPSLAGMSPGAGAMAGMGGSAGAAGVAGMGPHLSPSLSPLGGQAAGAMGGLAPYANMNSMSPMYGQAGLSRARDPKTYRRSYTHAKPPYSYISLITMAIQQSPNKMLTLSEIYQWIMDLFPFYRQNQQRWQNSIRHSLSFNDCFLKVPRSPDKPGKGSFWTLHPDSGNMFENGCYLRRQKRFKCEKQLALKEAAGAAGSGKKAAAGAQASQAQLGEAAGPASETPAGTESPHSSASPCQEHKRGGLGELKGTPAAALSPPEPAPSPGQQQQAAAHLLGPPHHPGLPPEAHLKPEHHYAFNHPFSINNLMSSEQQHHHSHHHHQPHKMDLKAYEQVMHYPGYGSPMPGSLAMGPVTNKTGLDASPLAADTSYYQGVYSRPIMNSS
Summary of the method: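 Endogenous transcription factor activity was read in HepG2 cells carrying transiently transfected cis-promoter reporter units. After 24 h dosing, reporter mRNA was quantified by RT-PCR and capillary electrophoresis, and values fitted bidirectionally versus DMSO.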

[2] = ATG_ISRE_CIS: Attagene CIS-FACTORIAL HepG2 Assay for human Interferon Regulatory Factor 1 (IRF1) binding to an Interferon-Stimulated Response Element (ISRE) (AID 2282948); settings: HepG2 ISRE cis-reporter (Attagene), mRNA transcription readout; actives raise or lower the signal
Summary of the method: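 Read-out: fluorescent RT-PCR products resolved by capillary electrophoresis, reporting endogenous transcription factor activity via ISRE-driven reporter mRNA in transfected HepG2 cells dosed for 24 h; gain or loss fitted relative to DMSO.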

[3] = target: Hepatocyte nuclear factor 6 (Homo sapiens) (UniProt Q9UBC0); assay: ATG_HNF6_CIS: Attagene CIS-FACTORIAL HepG2 Assay for human Hepatocyte Nuclear Factor 6 (HNF6) (AID 2282952); settings: HepG2 Attagene cis-factorial HNF6 reporter transcription; actives raise or lower the signal
Sequence of Hepatocyte nuclear factor 6 (Homo sapiens) (Q9UBC0 whole entry, looked up, the tested form may be a part): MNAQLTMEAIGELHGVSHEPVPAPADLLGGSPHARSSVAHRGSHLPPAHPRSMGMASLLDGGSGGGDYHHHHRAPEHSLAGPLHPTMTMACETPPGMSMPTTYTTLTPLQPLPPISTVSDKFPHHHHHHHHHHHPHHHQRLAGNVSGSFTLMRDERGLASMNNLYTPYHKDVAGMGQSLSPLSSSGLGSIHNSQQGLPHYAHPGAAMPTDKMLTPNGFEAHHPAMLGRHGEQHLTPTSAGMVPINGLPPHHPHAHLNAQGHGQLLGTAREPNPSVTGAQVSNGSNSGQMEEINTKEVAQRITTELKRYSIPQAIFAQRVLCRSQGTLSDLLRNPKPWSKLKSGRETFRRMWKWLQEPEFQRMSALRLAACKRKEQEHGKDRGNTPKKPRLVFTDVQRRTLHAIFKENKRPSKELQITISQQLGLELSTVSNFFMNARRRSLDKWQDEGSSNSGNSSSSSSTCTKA
Summary of the method: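 Using cis-element reporters in HepG2 liver cells, the assay tracks endogenous factor-driven transcription 24 h post-dosing. Signal comes from 6-FAM-labelled, HpaI-digested RT-PCR fragments, with gain or loss scored against DMSO.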

[4] = target: Heat shock factor protein 1 (Homo sapiens) (UniProt Q00613); assay: ATG_HSE_CIS: Attagene CIS-FACTORIAL HepG2 Assay for human Heat Shock Transcription Factor 1 (HSE) (AID 2282953); settings: HepG2 HSE cis-reporter, Attagene RNA transcription; actives raise or lower the signal
Sequence of Heat shock factor protein 1 (Homo sapiens) (Q00613 whole entry, looked up, the tested form may be a part): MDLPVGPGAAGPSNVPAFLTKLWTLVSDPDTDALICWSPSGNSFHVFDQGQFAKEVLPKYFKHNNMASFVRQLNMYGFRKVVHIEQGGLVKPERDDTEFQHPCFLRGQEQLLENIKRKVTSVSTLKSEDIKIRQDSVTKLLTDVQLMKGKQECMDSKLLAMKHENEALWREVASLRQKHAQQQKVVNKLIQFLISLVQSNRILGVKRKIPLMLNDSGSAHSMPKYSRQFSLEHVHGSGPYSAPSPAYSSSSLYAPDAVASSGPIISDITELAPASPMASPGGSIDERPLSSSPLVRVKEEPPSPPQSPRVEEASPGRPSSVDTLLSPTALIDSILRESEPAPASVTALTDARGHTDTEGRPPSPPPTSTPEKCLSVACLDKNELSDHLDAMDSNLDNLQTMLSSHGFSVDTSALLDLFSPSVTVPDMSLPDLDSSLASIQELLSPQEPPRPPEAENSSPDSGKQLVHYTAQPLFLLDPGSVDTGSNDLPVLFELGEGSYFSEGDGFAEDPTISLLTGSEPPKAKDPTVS
Summary of the method: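 Endogenous transcription factor activity captured via cis-promoter reporter units transfected into HepG2; treatment lasted 24 h. Fluorescence intensity of reporter fragments analysed with bidirectional curve fitting, DMSO baseline.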

[5] = target: Transcription factor Sp1 (Homo sapiens) (UniProt P08047); assay: ATG_Sp1_CIS: Attagene CIS-FACTORIAL HepG2 Assay for human Specificity Protein 1 (Sp1) (AID 2282961); settings: HepG2 Sp1 cis-reporter transcription, actives raise or lower the signal
Sequence of Transcription factor Sp1 (Homo sapiens) (P08047 whole entry, looked up): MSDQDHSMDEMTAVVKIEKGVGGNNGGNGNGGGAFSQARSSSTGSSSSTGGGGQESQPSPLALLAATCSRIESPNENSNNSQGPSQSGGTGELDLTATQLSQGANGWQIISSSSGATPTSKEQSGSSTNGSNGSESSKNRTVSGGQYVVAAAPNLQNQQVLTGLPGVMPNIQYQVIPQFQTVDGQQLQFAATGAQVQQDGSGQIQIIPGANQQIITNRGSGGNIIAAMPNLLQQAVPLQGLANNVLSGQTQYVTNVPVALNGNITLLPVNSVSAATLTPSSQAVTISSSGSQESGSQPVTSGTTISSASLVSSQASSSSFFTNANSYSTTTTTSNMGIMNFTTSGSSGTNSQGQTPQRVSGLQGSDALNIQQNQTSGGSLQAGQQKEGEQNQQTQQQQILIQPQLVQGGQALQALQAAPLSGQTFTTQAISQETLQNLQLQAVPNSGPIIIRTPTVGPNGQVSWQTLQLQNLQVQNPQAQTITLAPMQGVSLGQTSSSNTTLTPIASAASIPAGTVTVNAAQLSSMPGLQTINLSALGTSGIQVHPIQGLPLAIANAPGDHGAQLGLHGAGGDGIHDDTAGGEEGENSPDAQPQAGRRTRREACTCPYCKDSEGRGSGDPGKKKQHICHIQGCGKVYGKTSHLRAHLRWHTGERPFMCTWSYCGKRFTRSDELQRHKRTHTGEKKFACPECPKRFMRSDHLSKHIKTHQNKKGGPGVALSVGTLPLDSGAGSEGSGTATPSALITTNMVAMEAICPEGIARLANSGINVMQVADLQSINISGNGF
Summary of the method: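 Endogenous Sp1 activity was gauged in human liver HepG2 cells bearing transfected reporter units under a cis-regulating promoter. After 24 h dosing, reporter mRNA was quantified by RT-PCR with capillary electrophoresis, and activity fitted bidirectionally versus DMSO.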

[6] = ATG_SREBP_CIS: Attagene CIS-FACTORIAL HepG2 Assay for human Sterol Regulatory Element Binding (SREBP) (AID 2282962); settings: HepG2 Attagene cis-factorial SREBP reporter, mRNA; actives raise or lower the signal
Summary of the method: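 Readout: fluorescent reporter-transcript peaks resolved by capillary electrophoresis after RT-PCR. Cells were human HepG2 carrying transfected cis-promoter reporter constructs, dosed for 24 h. Gain or loss of signal was fitted against DMSO controls.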

[7] = target: Nuclear respiratory factor 1 (Homo sapiens) (UniProt Q16656); assay: ATG_NRF1_CIS: Attagene CIS-FACTORIAL HepG2 Assay for human Nuclear Respiratory Factor 1 (NRF1) Orphan Gene (AID 2282987); settings: HepG2 NRF1 cis-element reporter, Attagene multiplex; actives raise or lower the signal
Sequence of Nuclear respiratory factor 1 (Homo sapiens) (Q16656 whole entry, looked up, the tested form may be a part): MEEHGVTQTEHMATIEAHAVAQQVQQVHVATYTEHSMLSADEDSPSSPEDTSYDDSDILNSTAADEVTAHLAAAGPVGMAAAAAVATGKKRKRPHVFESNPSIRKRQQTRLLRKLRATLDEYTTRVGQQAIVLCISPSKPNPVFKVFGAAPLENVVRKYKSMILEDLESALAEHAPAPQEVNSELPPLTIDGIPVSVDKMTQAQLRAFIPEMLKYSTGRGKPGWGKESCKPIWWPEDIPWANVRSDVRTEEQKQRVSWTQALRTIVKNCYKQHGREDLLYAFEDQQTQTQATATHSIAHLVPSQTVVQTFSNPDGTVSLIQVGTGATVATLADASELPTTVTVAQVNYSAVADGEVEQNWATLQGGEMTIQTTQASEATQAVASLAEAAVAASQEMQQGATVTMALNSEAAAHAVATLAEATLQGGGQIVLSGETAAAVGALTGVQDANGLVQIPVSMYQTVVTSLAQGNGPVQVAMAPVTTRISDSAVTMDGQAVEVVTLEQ
Summary of the method: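 Fluorescence intensity of labelled reporter cDNA fragments, resolved by capillary electrophoresis, served as readout for NRF1 cis-element activity. Transiently transfected HepG2 cells were dosed for 24 hours; activity in either direction was fitted against DMSO negative control.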

[8] = target: Cellular tumor antigen p53 (Homo sapiens) (UniProt P04637); assay: ATG_p53_CIS: Attagene CIS-FACTORIAL HepG2 Assay for human p53 Transcription Factor (AID 2282994); settings: HepG2 p53 cis-element reporter, Attagene mRNA; actives raise or lower the signal
Sequence of Cellular tumor antigen p53 (Homo sapiens) (P04637 whole entry, looked up): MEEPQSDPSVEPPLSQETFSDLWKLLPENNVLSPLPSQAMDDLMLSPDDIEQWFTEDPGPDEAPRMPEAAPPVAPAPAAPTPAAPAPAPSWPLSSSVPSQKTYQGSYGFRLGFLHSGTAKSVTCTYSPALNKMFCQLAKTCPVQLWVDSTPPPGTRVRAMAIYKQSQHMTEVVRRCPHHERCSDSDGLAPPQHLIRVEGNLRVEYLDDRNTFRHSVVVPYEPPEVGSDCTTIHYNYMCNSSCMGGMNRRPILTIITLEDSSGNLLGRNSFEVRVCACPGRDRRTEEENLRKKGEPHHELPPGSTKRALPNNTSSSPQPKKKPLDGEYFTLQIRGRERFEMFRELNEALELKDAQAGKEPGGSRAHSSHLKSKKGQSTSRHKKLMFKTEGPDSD
Summary of the method: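 Read-out: reporter mRNA by RT-PCR plus capillary electrophoresis with fluorescence detection. Human HepG2 liver cells carried transfected multi-reporter cis-element constructs, dosed 24 h. Gain or loss of signal fitted bidirectionally against DMSO control.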

[9] = target: Cellular tumor antigen p53 (Homo sapiens) (UniProt P04637); assay: TOX21_p53_BLA_p3_ratio: Tox21 HCT-116 p53 Agonism Beta-lactamase Assay, Ratio, Phase 3 (AID 2283596; active means hit-call score of the fitted dose curve at least 0.9, where 1 is the maximum)
Summary of the method: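 Cells were seeded at 4000/well, rested 5 h at 37C, then dosed with DMSO compound solutions (217-fold dilution) for 16 h. CCF4-AM substrate was loaded for 2 h at room temperature, and the 460/530 nm emission ratio was fitted for gain of signal versus DMSO.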

[10] = TOX21_p53_BLA_p4_viability: Viability Assessment in the Tox21 HCT-116 p53 Agonism Beta-lactamase Assay, Phase 4 (AID 2283597; active means hit-call score of the fitted dose curve at least 0.9, where 1 is the maximum;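 further: hits lower the luminescence signal meaning cytotoxicity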)
Summary of the method: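 Readout: ATP luminescence (CellTiter-Glo), measured 30 min after reagent addition at RT. The reagent followed a 2 h CCF4-AM incubation, and the cells had been exposed to compound for 16 h at 37C.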

[11] = TOX21_p53_BLA_p5_viability: Viability Assessment in the Tox21 HCT-116 p53 Agonism Beta-lactamase Assay, Phase 5 (AID 2283600; active means hit-call score of the fitted dose curve at least 0.9, where 1 is the maximum)
Summary of the method: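 Workflow: seed 4000 cells per well, wait 5 h, add compounds (DMSO, 217-fold dilution), incubate 16 h, load CCF4-AM 2 h, add CellTiter-Glo, read luminescence after 30 min.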

[12] = target: Cellular tumor antigen p53 (Homo sapiens) (UniProt P04637); assay: TOX21_p53_BLA_p4_ratio: Tox21 HCT-116 p53 Agonism Beta-lactamase Assay, Ratio, Phase 4 (AID 2283601; active means hit-call score of the fitted dose curve at least 0.9, where 1 is the maximum)
Summary of the method: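 HCT-116 p53 beta-lactamase reporter cells (4000/well) preincubated 5 h, then compound (217-fold dilution of DMSO stock) for 16 h at 37C. CCF4-AM substrate added 2 h at room temperature; 460/530 nm emission ratio fitted upward versus DMSO.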

[13] = ATG_M_61_CIS: Attagene CIS-FACTORIAL HepG2 Assay for M61 Transcription Factor (Internal Marker) (AID 2282937); settings: HepG2 Attagene CIS-FACTORIAL M61 internal marker reporter; actives raise or lower the signal
Summary of the method: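 Cells were transfected with reporter units under cis-regulatory promoters, treated with chemicals for 24 h, then lysed for RNA. Reporter transcripts were quantified by RT-PCR and capillary electrophoresis, and activity was fitted bidirectionally against DMSO.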

[14] = ATG_Ets_CIS: Attagene CIS-FACTORIAL HepG2 Assay for human Erythroblast Transformation Specific (ETS) (AID 2282941); settings: HepG2 ETS cis-reporter transcription, actives raise or lower the signal
Summary of the method: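 RT-PCR/capillary electrophoresis fluorescence read-out of reporter mRNA; HepG2 transient multi-reporter transfection; 24 h compound exposure; gain or loss of signal fitted bidirectionally relative to DMSO.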

[15] = ATG_GRE_CIS: Attagene CIS-FACTORIAL HepG2 Assay for human Glucocorticoid Response Elements (GRE) (AID 2282947); settings: HepG2 GRE cis-reporter, Attagene multiplex mRNA; actives raise or lower the signal
Summary of the method: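 Fluorescence intensity of reporter-specific cDNA fragments, separated by capillary electrophoresis, provides the signal. Constructs carry cis-regulating promoters in transiently transfected HepG2 liver cells; 24 h incubation; fitting is bidirectional against DMSO.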

[16] = ATG_PXRE_CIS: Attagene CIS-FACTORIAL HepG2 Assay for human Pregnane X Receptor Element (PXRE) (AID 2282957); settings: HepG2 Attagene CIS-FACTORIAL PXRE reporter, mRNA; actives raise or lower the signal
Summary of the method: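 Using HepG2 transfected with multiple reporter transcription units, endogenous factor-driven transcription was scored as reporter mRNA after 24 h exposure.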

[17] = TOX21_p53_BLA_p3_viability: Viability Assessment in the Tox21 HCT-116 p53 Agonism Beta-lactamase Assay, Phase 3 (AID 2283593; active means hit-call score of the fitted dose curve at least 0.9, where 1 is the maximum;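 further: cells exposed to compound for 16 h before reading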)
Summary of the method: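 HCT116 cells, 4000/well, dosed 5 h after plating by pin transfer (217-fold dilution from DMSO stock) and incubated 16 h at 37C, 5% CO2. Viability read as ATP luminescence with CellTiter-Glo after 30 min at room temperature.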

[18] = target: Cellular tumor antigen p53 (Homo sapiens) (UniProt P04637); assay: TOX21_p53_BLA_p5_ratio: Tox21 HCT-116 p53 Agonism Beta-lactamase Assay, Ratio, Phase 5 (AID 2283599; active means hit-call score of the fitted dose curve at least 0.9, where 1 is the maximum)
Summary of the method: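 HCT-116 p53-bla cells (4000/well) plated 5 h, dosed with compound (217-fold DMSO dilution) for 16 h at 37 C; CCF4-AM substrate 2 h at room temperature. Activity is the 460/530 nm emission ratio (405 nm excitation), fitted in gain-of-signal direction versus DMSO.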

[19] = TOX21_p53_BLA_p2_viability: Viability Assessment in the Tox21 HCT-116 p53 Agonism Beta-lactamase Assay, Phase 2 (AID 2283591; active means hit-call score of the fitted dose curve at least 0.9, where 1 is the maximum;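 further: compound exposure lasted 16 h at 37 °C; actives lower the ATP signal meaning cytotoxicity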)
Summary of the method: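 HCT116 p53-bla cells, 4000/well, dosed after 5 h plating (217-fold dilution of DMSO stocks) and incubated 16 h at 37C. Viability taken as cellular ATP by CellTiter-Glo luminescence after 30 min RT; signal loss marks cytotoxicity.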

[20] = target: Cellular tumor antigen p53 (Homo sapiens) (UniProt P04637); assay: TOX21_p53_BLA_p2_ratio: Tox21 HCT-116 p53 Agonism Beta-lactamase Assay, Ratio, Phase 2 (AID 2283592; active means hit-call score of the fitted dose curve at least 0.9, where 1 is the maximum)
Summary of the method: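 Plated HCT116 p53-bla cells (4000/well) received compound after 5 h, then 16 h at 37C/5% CO2. CCF4-AM added, 2 h RT. Ratio of 460 to 530 nm emission taken as the p53 reporter signal.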

Measured: AC50

CN(C)N=Nc1ccccc1
not listed: [13] | [14] | [15] | [16] | [17] | [18] | [19] | [20]
inactive: all other assays above

C=CCOC(=O)C(=C)C
not listed: [2] | [11] | [19] | [20]
inactive: all other assays above

O=C1NC(=O)[C@@H]2CC=CC[C@H]12
not listed: [5] | [10] | [11] | [16]
inactive: all other assays above

O=C(O)c1cc(Cl)cc(Cl)c1O
active: [16] 68.7 µM
not listed: [15]
inactive: all other assays above

CCO[Si](OCC)(OCC)c1ccccc1
active: [16] 50.9 µM
not listed: [5] | [6] | [10] | [20]
inactive: all other assays above

CCCCNC(N)=O
active: [16] 68.7 µM
not listed: [2] | [5] | [14] | [18]
inactive: all other assays above

CC(=O)O[C@]1(C(C)=O)CC[C@H]2[C@@H]3C=C(C)C4=CC(=O)CC[C@]4(C)[C@H]3CC[C@@]21C
inactive: [19] | [20] | [17] | [9] | [18] | [11] | [12]

COc1cc(CNC(=O)CCCC/C=C/C(C)C)ccc1O
inactive: [19] | [20] | [17] | [9] | [10] | [18] | [11] | [12]

[O-][n+]1ccc(Cl)cc1
not listed: [9] | [10] | [11] | [12] | [16] | [17] | [18] | [19]
inactive: all other assays above

CC1=C(CC(=O)O)c2cc(F)ccc2/C1=C\c1ccc(S(C)=O)cc1 (centres undefined)
active: [2] 44.9 µM | [4] 180 µM | [16] 5.37 µM
not listed: [9] | [12] | [20]
inactive: all other assays above

CCCCCCCCCC/C=C/C1CC(=O)OC1=O (centres undefined)
not listed: [5] | [13]
inactive: all other assays above

Cc1ccnc(N)c1
active: [16] 44.6 µM
not listed: [9] | [11] | [12] | [13] | [17] | [20]
inactive: all other assays above

O=[N+]([O-])c1ccc(ON=Cc2cc(Br)c(O)c(Br)c2)c([N+](=O)[O-])c1
inactive: [19] | [10] | [11]
active: [20] 79 µM | [17] 34.4 µM | [9] 8.26 µM | [18] 13.8 µM | [12] 75.9 µM

CC/C=C/CCO
active: [16] 40.5 µM
not listed: [17] | [18]
inactive: all other assays above

CC[N+](CC)(CC(=O)Nc1c(C)cccc1C)Cc1ccccc1
inactive: [13] | [14] | [1] | [2] | [3] | [5] | [6] | [7]
active: [16] 32.4 µM

COc1ccccc1Oc1c(NS(=O)(=O)c2ccc(C(C)(C)C)cc2)nc(-c2ncccn2)nc1OCCO
inactive: [19] | [20] | [17] | [18]

CC(C)(C)C(=O)C(=O)O
inactive: [20] | [18] | [11] | [12]

O=C(Oc1ccccc1)c1ccccc1
inactive: [13] | [14] | [1] | [2] | [3] | [4] | [16] | [6] | [7]

C=C(C)C(=O)OCCCCCC
not listed: [9] | [14] | [16] | [17]
inactive: all other assays above

O=C(O)/C=C\C(=O)O
active: [16] 41.1 µM
inactive: [13] | [14] | [1] | [15] | [3] | [4] | [6] | [7] | [8]
